Screening data from PubChem BioAssay.
An excerpt weighted towards active compounds, which were near 6.3% of everything screened.
HepG2 viability: counter-screen for TGF-b inhibitors: cytotoxicity in HepG2 cells | HepG2 CAGA-GFP viability, ATP luminescence, 18 h | Potency, µM (series often up to 46.1 µM), for the others: at the highest dose activity change, negative = cytotoxicity, most hits filed as cytotoxic | 0.76% of 410,000 active | AID 588856
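CellTiter-Glo luminescence gave cytotoxicity after 18 hours at 37 degrees C. The cells were HepG2 CAGA-GFP in 1% FBS DMEM, stimulated with 500 pg/mL TGF-beta after compound addition. %Activity was normalised to no-cell wells (complete cell-killing) and DMSO (no toxicity), and curves were fitted and classified.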
ATXN2 expr inh: reduces ATXN2 reporter expression in HEK-293 cells. Potency, µM (doses to about 57 µM), for inactives: at the top dose activity change, negative = inhibition, hits mostly inhibitors. 0.72% of 360,000 active. AID 1745845. HEK-293 ATXN2-luciferase reporter, luminescence, 24 h; further: on the % scale 0 is the no-effect control and ±100 the full control effect; nearly all actives have a fitted effect of over 55% in size
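ATXN2-luciferase reporter cells (luciferase flanked by upstream and downstream ATXN2 gene portions) were treated 24 h at 37 °C with compounds at up to 57 uM. SteadyGlo luminescence gave expression; GF-AFC fluorescence gave viability.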
VP16 counter: counter-screen for ROR gamma inhibitors: Gal4-VP16 reporter; Drosophila S2 Gal4-VP16 UAS-luciferase, luminescence, 20 h; Potency, µM (doses to about 53.6 µM), for inactives: at the highest dose activity, negative = inhibition, hits mostly inhibitors; 3.5% of 310,000 active;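 further: Gal4-VP16 expression switched on by copper sulfate through the metallothionein promoter; on the % scale 0 is the no-effect control and ±100 the full control effect; nearly all actives have a fitted effect of over 50% in size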
ATXN viability: reduces viability in counter-screen for ATXN expression inhibitors | Potency, µM (top dose mostly 56.7 µM), hits mostly cytotoxic | S2 cells (HEK-293 line with an ATXN2-luciferase reporter) viability, CellTiter-Fluor protease fluorescence, 24 h | 0.49% of 400,000 active; further: nearly all actives have a fitted effect of over 40% in size
RORg inh: inhibitors of mouse ROR gamma transcriptional activity | Drosophila S2 Gal4-RORgamma UAS-luciferase reporter, 20 h | P51450 | AID 2551 | Potency, µM (highest dose often 53.6 µM), inactives show at the top dose activity change, negative = inhibition, actives largely listed as inhibitors | 5.4% of 310,000 active; further: on the % scale 0 is the no-effect control and ±100 the full control effect; nearly all actives have a fitted effect of over 60% in size
Target sequence (P51450 whole entry, looked up, the tested form may be a part): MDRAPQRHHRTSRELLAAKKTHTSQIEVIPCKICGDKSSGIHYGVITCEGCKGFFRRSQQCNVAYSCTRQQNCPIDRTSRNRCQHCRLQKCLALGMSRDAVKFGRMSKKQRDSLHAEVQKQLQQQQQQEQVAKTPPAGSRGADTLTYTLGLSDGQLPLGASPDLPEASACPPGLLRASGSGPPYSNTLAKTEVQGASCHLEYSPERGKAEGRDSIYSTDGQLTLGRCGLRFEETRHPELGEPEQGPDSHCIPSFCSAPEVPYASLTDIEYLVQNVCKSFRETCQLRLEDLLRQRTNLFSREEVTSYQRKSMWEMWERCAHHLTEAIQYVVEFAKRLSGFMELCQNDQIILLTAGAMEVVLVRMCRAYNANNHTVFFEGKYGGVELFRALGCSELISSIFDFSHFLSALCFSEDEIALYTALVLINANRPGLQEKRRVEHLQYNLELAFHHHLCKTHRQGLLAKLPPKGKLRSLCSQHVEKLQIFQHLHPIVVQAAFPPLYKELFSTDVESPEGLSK
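A Gal4/UAS one-hybrid system in insect cells: metallothionein-promoter Gal4–ROR gamma fusion plus Photinus luciferase reporter. Copper sulfate 700 uM final, 20 hr ambient incubation, luminescent detection after 10 min with reagent.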
TGFb inhibitor: blocks TGF-b signaling; HepG2 CAGA-GFP TGF-b/SMAD3 reporter, GFP fluorescence, 18 h; TGF-beta stimulated, 500 pg/mL final; AID 588855; Potency, µM (highest dose often 46.1 µM), inactives show top-dose activity, negative = inhibition, usual class: inhibitors; 1.2% of 410,000 active; further: on the % scale 0 is the no-effect control and ±100 the full control effect; nearly all actives have a fitted effect of over 65% in size
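HEPG2 CAGA-GFP reporter cells (1000/well, DMEM with 1% FBS) received compounds, then recombinant TGF-beta at 500 pg/mL final for 18 hours at 37 degrees C. Per-cell GFP summed per well was normalised to unstimulated and stimulated DMSO controls before curve fitting.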
The depositor's hits bear a star; i = inactive; ? = inconclusive; . = no result shown; ! = not active in a repeat; [ ] = another dose, or the depositor's remark. The call rests on the fitted dose curve; in most records, active means well fitted curve in the direction sought with a large enough effect; inconclusive means small, poorly fitted or top-dose-only effect, or another doubt; inactive means no such curve, though single readings can be large; an effect the other way counts as inactive or inconclusive. Potency means the concentration at half of the fitted maximal effect.

SMILES	HepG2 viability	ATXN2 expr inh	VP16 counter	ATXN viability	RORg inh	TGFb inhibitor
Cc1cccc(C)c1NC(=O)c1cccn(Cc2ccc3c(c2)OC(F)(F)O3)c1=O	11.2µM*	-25.2%	-19.6%	i	-27.6%	-23.2%
CCn1c(=O)oc2cc(NC(=O)CCl)ccc21	-54.4%	?	?	.	11.2µM*	?
Cc1ccc(-c2nc3ccccc3c(=O)n2-c2nccs2)cc1	-8.2%	5.6%	11.2µM*	?	5.62µM*	-3.1%
CN(C)NC(=O)CCC(=O)O	.	-7.0%	-6.8%	.	-1.0%	.
C=C1C(=O)O[C@@H]2C[C@@H](C)[C@H]3C=CC(=O)[C@]3(O)C[C@@H]12	-40.1%	?	?	.	7.08µM*	12.6µM*
COc1cc2c3c(c1OC)Oc1ccc(cc1)C[C@H]1c4c(cc(OC)c(OC)c4Oc4ccc(cc4)C[C@@H]3N(C)CC2)CCN1C	-35.4%	?	.	.	.	-10.4%
Cc1sc(NC(=O)Cn2c(=O)oc3ccccc32)nc1-c1ccc(Cl)cc1	-52.7%	?	-11.0%	i	37.2%	?
CCNC(=O)CC1N=C(c2ccc(Cl)cc2)c2cc(OC)ccc2-n2c(C)nnc21 (stereo not drawn)	.	77.3%	.	.	.	.
CC(C)CNP(=S)(c1ccccc1)C(C)(C)C (stereo not drawn)	-5.0%	2.0%	?	i	7.94µM*	-10.4%
CC(=O)OCC1=C(C(=O)O)N2C(=O)[C@@H](N)[C@H]2SC1	.	0.1%[25.6 µM]	.	i	.	.
O=C(N/N=C/c1cc(Br)c(Br)s1)c1ccncc1	-31.4%	?	1µM*	?	0.562µM*	-11.5%
CCOC(=O)N1C(C)CN(/[N+]([O-])=N/Oc2ccc([N+](=O)[O-])cc2[N+](=O)[O-])CC1C (stereo not drawn)	-14.3%	.	?	.	11.2µM*	-20.7%
Cc1cnc(SCc2ccccn2)nc1C1CCCN(C(=O)c2cccc(-c3cccc(F)c3)c2)C1 (stereo not drawn)	.	.	.	31.6µM*	.	.
CCCCCCCCCCCC[N+](C)(C)CCOc1ccccc1	.	31.6µM*	-16.9%	?	75.2%	.
Cc1cc(N2C(=O)CC(N3CCC(n4c(=O)[nH]c5ccccc54)CC3)C2=O)no1 (stereo not drawn)	18.3%	4.7%	-2.0%	i	3.16µM*	31.1%
COc1cccc(CN(C)C[C@@H]2OCc3ccccc3-c3c(n(C)c4ccccc34)C(=O)N([C@@H](C)CO)C[C@H]2C)c1	20µM*	?	.	28.2µM*	.	?
Cc1ccc(-c2cc(-c3ccc(C)cc3)[n+](-c3ccc(C(=O)[O-])cc3)c(-c3ccc(C)cc3)c2)cc1	-28.3%	0.0%	.	i	.	-13.1%
CCOC(=O)c1c(/N=C/C2C(=O)NC(=S)NC2=O)sc(C)c1C	.	.	-8.5%	.	-9.7%	.
CC1=C(O)C(=O)C=C2C1=CC=C1C2(C)CCC2(C)C3CC(C)(C(=O)O)CCC3(C)CCC12C (stereo not drawn)	3.16µM*	4.47µM*	.	5.62µM*	.	2µM*
C=CCn1c(O)c(C(C)=NCc2cc(OC)cc(OC)c2)c(=O)[nH]c1=O	7.08µM*	?	-7.2%	i	23.7%	-10.2%
Cc1ccc(C)c(S(=O)(=O)Nc2ccc3c(c2)CCCN3C(=O)c2cccs2)c1	-20.4%	?	.	.	.	11.2µM*
Cc1ccc2c(c1)C1CN(C)CCC1N2C(=O)c1cccs1 (stereo not drawn)	12.6%	-2.6%	0.0%	i	20.9%	5.7%
O=C(CCC1N=C2c3ccccc3N=C(SCc3cccc(Cl)c3)N2C1=O)N1CCN(c2ccccc2)CC1 (stereo not drawn)	-29.4%	-13.4%	.	?	.	10µM*
CCOC(=O)c1ccccc1C(=O)OCC	-6.6%	6.3%	-4.8%	i	-6.8%[10 µM]	39.8%
Cc1cccc(C)c1NC1=NCCCS1	0.0%	-1.6%	-2.0%	i	10µM*!	6.5%
SMILES	HepG2 viability	ATXN2 expr inh	VP16 counter	ATXN viability	RORg inh	TGFb inhibitor
COC(=O)NC(=S)Nc1ccccc1NC(=S)NC(=O)OC	-0.3%	-7.0%	-0.1%	i	?	-3.7%
CN1CCN(C(=O)COc2ccc(-c3nc4ccccc4s3)cc2)CC1	.	?	10µM*	i	5.01µM*	-0.7%
CN[C@@]1(c2ccccc2Cl)CCCCC1=O	.	.	.	i	.	.
CCCCCOc1ccccc1Cn1c(=O)oc2ccc(C)cc21	-37.1%	4.1%	.	i	.	-1.7%
CC(C)C[C@H]1C(=O)N2CCCC2[C@]2(O)O[C@](NC(=O)[C@@H]3C=C4c5cccc6[nH]c(Br)c(c56)C[C@H]4N(C)C3)(C(C)C)C(=O)N12 (stereo partly drawn)	.	.	?	.	25.8%[10 µM]	.
CN(C)C(=O)Oc1ccc(OCc2nc3ccccc3[nH]2)cc1	-91.6%	?	11.2µM*	i	?	5.7%
C[C@]12CC[C@H]3[C@@H](CCC4=CC(=O)CC[C@@H]43)[C@@H]1CC[C@@H]2OC(=O)CCC1CCCCC1	.	?	.	i	.	.
CC(C)(C)c1cc(O)ccc1O	.	.	3.16µM*	.	3.55µM*!	.
CC(C)=CCCC1(C)C=Cc2c(O)c3c(c(CC=C(C)C)c2O1)OC12C(CC4CC1C(C)(C)OC2(C/C=C(/C)C(=O)O)C4O)C3=O (stereo not drawn)	.	.	-29.8%	.	-9.1%	.
O=C(NC(=S)Nc1ccccc1N1CCCC1)c1ccccc1Br	.	.	2.82µM*	.	2.82µM*	.
CCOP(=O)(OCC)C(NC(=O)c1ccc(C)cc1)=C(Cl)Cl	5.2%	-0.8%	1.5%	i	-13.0%	-19.6%
c1ccc2c(CNC3CCCCCC3)c[nH]c2c1	-112.6%	20µM*	-13.9%	28.2µM*	?	?
CCc1ccc(NP(=O)(Oc2ccccc2F)Oc2ccccc2F)cc1	-104.2%	1.1%	-17.7%	i	?	17.8µM*
Oc1cc[c]([Hg][Cl])cc1	.	.	2.82µM*	3.16µM*	2.51µM*	.
CN(C)S(=O)(=O)c1ccc(C(=O)NCCSc2c(-c3ccccc3)[nH]c3ccccc23)cc1	-10.1%	-35.5%	.	?	.	?
CN(Cc1ccccc1)Cc1ccccc1OC(=O)N(C)C	0.0%	-4.3%	-0.9%	i	1.41µM*	-15.8%
